The values below come from PubChem BioAssay AID686979 (National Center for Advancing Translational Sciences (NCATS), 2013).

About 50,000 (12%) of roughly 420,000 compounds were called active. Entries that show only a call come without a potency. Inconclusive results (about 26%) are left out. The call rests on the fitted dose curve; in most records, active means well fitted inhibition curve with a large enough effect; inconclusive means small, poorly fitted or top-dose-only effect; inactive means flat fitted curve, though single readings scatter. This excerpt belongs to a sample that is enriched for actives.
Potency means the concentration at half of the fitted maximal effect.

This experiment is described as follows: qHTS for Inhibitors of human tyrosyl-DNA phosphodiesterase 1 (TDP1): qHTS in cells in presence of CPT. Further: nearly all actives have a fitted effect of over 55% in size. Particulars: chicken DT40 Tdp1-/-;hTDP1 cells + 20 nM CPT, ATP luminescence, 48 h; series mostly up to 46.2 µM. The method in brief:
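Chicken DT40 Tdp1-/- cells stably complemented with human TDP1 were seeded at 400 cells/well in medium containing 20 nM camptothecin, exposed to pin-transferred compounds, and grown at 37 °C for at least 48 hr. Viability was read as ATP luminescence.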
Turning to `CC(C)C[C@H](NC(=O)N1CCn2c1nc1ccccc12)C(=O)NC1CC1`, the Potency entry is “inactive”.

Turning to `CC1CCCCN1CC(=O)NCc1ccc2c(c1)OCO2` (stereo not given), the Potency entry is “inactive”. Regarding `O=C(CSc1nc2ccccc2s1)Nc1ccc(C(=O)O)cc1`, the Potency entry is “inactive”. To `O=C(COC(=O)Cc1ccc(Br)cc1)Nc1ccc(N2CCOCC2)cc1` belongs “inactive”; to `O=C1CC(c2cccc(Cl)c2)CC(O)=C1C=Nc1ccccc1` (stereo not given), “inactive”.

For the molecule `COc1cccc(Cn2c(SCc3ccc(C(=O)N4CCC(C)CC4)cc3)nc3ccncc32)c1`, the Potency was 11.6 µM (active). For `CC1(C)C2CC=C(/C=N/NC(=O)C3CC3)C1C2` (stereo not given) the value was “inactive”.

Take `O=S(=O)(NC1CC1)c1ccc(Cl)cc1`: the Potency entry is “inactive”.

For `Cc1ccc(SCCC(=O)NC(C(C)C)C(C)C)cc1`, the Potency entry was “inactive”. Take `Clc1ccc(Cl)c(Oc2ccc(Oc3nc(Cl)ccc3Cl)cc2)n1`: the Potency result is “inactive”.

For the molecule `CCOCCCNC(=O)c1cn(CC(C)C)c(=O)c2c1c1ccccc1n2C`, the Potency entry was “inactive”. To `Cc1cc(-n2cnc(-c3cn(C)nc3C)n2)no1` belongs “inactive”; to `CCCCn1c(N)c(N(Cc2ccccc2OC)C(=O)COc2cc(C)ccc2Cl)c(=O)[nH]c1=O`, “inactive”; to `Cc1ccc(NC(=O)Cn2cnc3c(OCc4ccccc4)ncnc32)cc1C`, “inactive”. For `COCCN(CCOC)S(=O)(=O)c1ccc(C(=O)Nc2nc3c(s2)CCc2ccccc2-3)cc1` the value was 9.2 µM (active); for `O=C1OC(Oc2ccc(Br)cc2)(c2ccccc2)c2ccccc21` (stereo not given), “inactive”; for `Cc1ccc(NC(=O)CSc2nc(=O)n(CCN(C)C)c3c2CCCC3)c(C)c1`, “inactive”. To `C=C(C)CNC(=S)/N=c1\scc(C)n1CC` belongs 18.4 µM (active); to `COc1cc(N2C(=O)c3ccccc3C2=O)c(Cl)cc1C(=O)OCC(=O)N1CCOCC1`, “inactive”; to `Cc1sc2ccccc2c1CNC[C@H]1O[C@@H](n2ccc(=O)[nH]c2=O)[C@H](O)[C@@H]1O`, “inactive”. On to `COc1cc(C(=O)NCC2(c3ccccc3)CCCC2)ccc1OC(C)C`, for which the Potency is 20.6 µM (active).

With `O=C(Nc1ccncc1)c1cc(-c2ccccn2)nc2ccc(Br)cc12`, the Potency result was “inactive”. To `Cc1sc2ncn(CC(=O)NCCCC(=O)NCc3ccc(F)cc3)c(=O)c2c1C` belongs “inactive”; to `CCC(=O)Nc1ccc(C(=O)NNC(=O)c2ccc(Cl)cc2)cc1`, “inactive”.

Take `Nc1cccnc1Sc1ccccc1`: the Potency entry is “inactive”. Consider `CCS(=O)(=O)N1CCC(n2c(C)nc3cccnc32)CC1`, for which the Potency result is “inactive”. For `O=C(NCc1ccccc1)C1CCN(S(=O)(=O)c2ccc3[nH]c(=O)ccc3c2)CC1` the value was “inactive”. To `CCOc1ccc(CNC(=O)CCc2c(C)nn(-c3ccc(N4CCCCC4)nn3)c2C)cc1` belongs 25.9 µM (active); to `Cc1cc(C)cc(OCC(=O)NNC(=O)CCN2C(=O)c3ccccc3C2=O)c1`, “inactive”; to `COc1cc(NS(=O)(=O)c2ccccc2)ccc1-n1nc(C)cc1C`, “inactive”.
